Assay results as given in the supplement of paper PMC10849652.
About 8,800 targets were measured; listed, in parts, are those with a hit and a random draw of the rest. About 0.5% of all pairs of compound and target were hits.

The targets below were run with CC(C)C1=C2N=C(C=C(N2N=C1)NCC3=CC=CC=C3)NCCCCCCN (assay: log2 fold change, soluble protein after heating vs DMSO (PISA); higher = thermal stabilisation; K562 lysate, 10 uM; active = over 0.2 and 3.5 SD of the protein, either way, in both replicates (recomputed)).
Method in brief: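 Log-two fold change in thermal stability relative to solvent controls is reported from duplicates. For each sample, crude K562 extract from dounce-homogenised pellets in PBS pH 7.4 with 1 mM MgCl2, at 1 mg/mL protein, was treated with 10 μM compound for 30 min. Aliquots heated for 3 min across 48°C-58°C were pooled, brought to 0.5% NP-40 at 4°C and cleared at 21,000xg for 90 min. The supernatant was quantified by TMTpro 16plex LC-MS/MS with channel sums equalised.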

Chain of UniProt Q9BTD8 (Q9BTD8 whole entry, looked up): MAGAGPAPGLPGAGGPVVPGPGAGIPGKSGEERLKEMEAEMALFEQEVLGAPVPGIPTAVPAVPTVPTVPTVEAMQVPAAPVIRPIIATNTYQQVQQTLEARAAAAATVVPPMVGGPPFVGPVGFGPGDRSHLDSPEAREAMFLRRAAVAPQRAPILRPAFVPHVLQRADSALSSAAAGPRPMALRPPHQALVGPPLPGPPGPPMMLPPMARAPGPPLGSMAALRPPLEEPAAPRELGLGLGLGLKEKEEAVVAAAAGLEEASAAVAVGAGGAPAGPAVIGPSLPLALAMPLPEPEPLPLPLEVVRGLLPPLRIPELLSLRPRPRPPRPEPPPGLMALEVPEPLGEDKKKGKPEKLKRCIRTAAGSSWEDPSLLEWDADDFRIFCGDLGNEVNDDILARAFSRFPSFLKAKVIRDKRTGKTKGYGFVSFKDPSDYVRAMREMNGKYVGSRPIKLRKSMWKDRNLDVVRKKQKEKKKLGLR
Chain of UniProt Q96DM3 (Q96DM3 whole entry, looked up): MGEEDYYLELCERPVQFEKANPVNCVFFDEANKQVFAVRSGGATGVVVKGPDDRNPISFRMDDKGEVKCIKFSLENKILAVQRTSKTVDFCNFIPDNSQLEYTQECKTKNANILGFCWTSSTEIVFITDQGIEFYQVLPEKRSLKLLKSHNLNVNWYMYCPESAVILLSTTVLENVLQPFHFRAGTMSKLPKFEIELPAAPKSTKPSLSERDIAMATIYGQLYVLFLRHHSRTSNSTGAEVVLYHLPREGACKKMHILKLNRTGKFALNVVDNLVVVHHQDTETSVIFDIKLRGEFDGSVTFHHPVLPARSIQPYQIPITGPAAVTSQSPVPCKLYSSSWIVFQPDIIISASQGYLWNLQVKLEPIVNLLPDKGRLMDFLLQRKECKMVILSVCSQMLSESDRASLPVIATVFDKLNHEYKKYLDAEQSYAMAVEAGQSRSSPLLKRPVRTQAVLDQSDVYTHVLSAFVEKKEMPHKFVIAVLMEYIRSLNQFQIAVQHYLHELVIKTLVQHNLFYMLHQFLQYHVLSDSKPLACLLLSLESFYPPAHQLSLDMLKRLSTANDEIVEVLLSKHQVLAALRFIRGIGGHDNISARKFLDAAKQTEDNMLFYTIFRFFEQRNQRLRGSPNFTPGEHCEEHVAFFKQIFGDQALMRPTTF
Chain of UniProt P23443 (P23443 whole entry, looked up): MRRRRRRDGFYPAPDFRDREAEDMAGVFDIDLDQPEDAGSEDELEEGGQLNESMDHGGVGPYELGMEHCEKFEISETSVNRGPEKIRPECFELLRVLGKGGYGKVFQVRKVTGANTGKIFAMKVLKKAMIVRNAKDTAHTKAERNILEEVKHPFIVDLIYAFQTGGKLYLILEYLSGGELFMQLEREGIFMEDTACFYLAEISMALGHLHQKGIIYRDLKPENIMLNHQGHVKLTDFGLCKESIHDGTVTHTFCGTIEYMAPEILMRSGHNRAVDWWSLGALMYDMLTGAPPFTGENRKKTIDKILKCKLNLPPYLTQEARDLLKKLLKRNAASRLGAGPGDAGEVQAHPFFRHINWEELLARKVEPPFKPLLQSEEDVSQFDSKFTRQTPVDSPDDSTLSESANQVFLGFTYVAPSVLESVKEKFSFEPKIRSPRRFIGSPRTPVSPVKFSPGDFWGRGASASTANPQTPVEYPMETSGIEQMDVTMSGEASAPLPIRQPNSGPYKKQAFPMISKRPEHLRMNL
Chain of UniProt Q8NBX0 (Q8NBX0 whole entry, looked up): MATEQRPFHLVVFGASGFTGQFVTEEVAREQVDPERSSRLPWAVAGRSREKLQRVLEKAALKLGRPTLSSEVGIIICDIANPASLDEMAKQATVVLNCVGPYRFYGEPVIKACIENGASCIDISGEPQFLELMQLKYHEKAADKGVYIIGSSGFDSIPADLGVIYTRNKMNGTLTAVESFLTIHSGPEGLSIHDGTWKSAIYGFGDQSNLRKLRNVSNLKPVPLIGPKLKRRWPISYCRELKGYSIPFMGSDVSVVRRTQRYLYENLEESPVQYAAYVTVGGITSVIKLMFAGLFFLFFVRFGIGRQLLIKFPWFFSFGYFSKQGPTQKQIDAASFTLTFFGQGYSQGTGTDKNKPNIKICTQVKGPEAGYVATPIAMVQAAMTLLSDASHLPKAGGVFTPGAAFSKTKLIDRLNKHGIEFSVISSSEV
Chain of UniProt Q99442 (Q99442 whole entry, looked up): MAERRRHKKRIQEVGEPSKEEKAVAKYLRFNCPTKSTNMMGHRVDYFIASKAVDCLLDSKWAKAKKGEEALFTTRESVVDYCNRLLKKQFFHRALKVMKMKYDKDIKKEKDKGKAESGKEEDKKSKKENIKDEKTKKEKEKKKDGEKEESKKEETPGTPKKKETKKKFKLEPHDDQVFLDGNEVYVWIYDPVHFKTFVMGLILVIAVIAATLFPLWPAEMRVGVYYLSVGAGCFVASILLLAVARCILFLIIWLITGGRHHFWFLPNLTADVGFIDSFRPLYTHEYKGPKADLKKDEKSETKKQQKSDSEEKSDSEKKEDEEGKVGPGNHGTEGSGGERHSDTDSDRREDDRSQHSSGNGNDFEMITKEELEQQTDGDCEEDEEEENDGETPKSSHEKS
Chain of UniProt Q15283 (Q15283 whole entry, looked up): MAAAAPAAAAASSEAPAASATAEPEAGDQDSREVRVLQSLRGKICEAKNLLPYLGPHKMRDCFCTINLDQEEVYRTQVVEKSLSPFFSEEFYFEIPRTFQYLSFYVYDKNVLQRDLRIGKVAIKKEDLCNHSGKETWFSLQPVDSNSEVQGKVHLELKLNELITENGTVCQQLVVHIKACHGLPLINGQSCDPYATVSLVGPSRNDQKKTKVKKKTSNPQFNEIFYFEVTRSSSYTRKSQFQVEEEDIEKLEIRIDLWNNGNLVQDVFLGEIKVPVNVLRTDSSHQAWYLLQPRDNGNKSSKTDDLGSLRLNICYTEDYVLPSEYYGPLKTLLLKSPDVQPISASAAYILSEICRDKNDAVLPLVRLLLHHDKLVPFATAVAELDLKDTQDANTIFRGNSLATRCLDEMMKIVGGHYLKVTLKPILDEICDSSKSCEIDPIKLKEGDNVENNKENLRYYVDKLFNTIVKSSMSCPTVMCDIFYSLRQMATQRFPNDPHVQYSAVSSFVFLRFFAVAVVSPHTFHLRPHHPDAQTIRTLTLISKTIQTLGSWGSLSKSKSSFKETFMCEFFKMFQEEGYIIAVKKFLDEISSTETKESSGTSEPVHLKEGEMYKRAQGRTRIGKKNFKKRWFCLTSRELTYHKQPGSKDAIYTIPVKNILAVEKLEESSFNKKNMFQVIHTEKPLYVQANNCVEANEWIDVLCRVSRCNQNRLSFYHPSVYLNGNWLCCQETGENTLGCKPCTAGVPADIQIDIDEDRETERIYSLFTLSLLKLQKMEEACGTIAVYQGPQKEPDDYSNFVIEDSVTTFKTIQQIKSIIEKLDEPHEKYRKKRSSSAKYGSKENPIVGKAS
Chain of UniProt Q8WWV3 (Q8WWV3 whole entry, looked up): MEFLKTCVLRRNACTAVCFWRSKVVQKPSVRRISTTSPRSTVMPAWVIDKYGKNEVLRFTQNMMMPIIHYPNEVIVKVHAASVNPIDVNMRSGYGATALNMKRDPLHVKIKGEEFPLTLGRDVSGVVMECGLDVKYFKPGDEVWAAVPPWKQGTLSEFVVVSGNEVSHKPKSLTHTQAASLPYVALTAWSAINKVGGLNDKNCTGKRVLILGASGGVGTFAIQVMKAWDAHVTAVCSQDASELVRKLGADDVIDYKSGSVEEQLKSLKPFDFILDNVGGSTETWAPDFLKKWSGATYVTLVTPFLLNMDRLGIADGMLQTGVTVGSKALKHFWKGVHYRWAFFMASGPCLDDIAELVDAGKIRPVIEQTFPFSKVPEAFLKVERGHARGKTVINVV
Chain of UniProt P53805 (P53805 whole entry, looked up): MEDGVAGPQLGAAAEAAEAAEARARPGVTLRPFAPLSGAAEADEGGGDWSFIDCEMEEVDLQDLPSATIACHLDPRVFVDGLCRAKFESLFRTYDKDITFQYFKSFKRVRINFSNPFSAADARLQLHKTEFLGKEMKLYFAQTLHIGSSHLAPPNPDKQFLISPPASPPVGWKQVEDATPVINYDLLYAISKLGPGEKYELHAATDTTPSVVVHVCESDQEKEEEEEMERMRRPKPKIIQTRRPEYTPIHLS
Chain of UniProt Q99708 (Q99708 whole entry, looked up): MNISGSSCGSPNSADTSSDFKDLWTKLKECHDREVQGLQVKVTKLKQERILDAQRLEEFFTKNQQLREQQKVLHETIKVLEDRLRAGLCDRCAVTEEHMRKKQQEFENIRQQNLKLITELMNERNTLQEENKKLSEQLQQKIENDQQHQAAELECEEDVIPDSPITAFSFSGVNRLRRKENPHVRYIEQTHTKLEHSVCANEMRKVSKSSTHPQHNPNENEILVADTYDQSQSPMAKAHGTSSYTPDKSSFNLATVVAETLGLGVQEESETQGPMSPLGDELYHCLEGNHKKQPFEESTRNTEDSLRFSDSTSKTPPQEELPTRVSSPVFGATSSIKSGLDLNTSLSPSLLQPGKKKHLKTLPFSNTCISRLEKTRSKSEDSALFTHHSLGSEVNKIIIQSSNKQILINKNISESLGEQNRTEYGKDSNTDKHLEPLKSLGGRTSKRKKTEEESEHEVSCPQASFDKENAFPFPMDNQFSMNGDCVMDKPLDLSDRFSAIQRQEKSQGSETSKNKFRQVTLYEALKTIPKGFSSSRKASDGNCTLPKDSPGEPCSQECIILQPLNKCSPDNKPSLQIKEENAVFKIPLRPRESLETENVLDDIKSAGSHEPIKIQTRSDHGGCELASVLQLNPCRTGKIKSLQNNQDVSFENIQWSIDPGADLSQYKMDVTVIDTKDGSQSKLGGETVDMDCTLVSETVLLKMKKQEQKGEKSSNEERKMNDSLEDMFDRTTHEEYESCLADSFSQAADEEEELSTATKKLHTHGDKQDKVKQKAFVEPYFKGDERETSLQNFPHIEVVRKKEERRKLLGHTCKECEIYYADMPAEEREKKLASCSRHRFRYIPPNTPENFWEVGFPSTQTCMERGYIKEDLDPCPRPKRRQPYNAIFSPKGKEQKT

log2 fold change, inactive:
SEC62 (UniProt Q99442) 0.02
RPL28 (UniProt P46779) 0.006
SBF1 isoform 4 (UniProt O95248) -0.079
SEC16A isoform 5 (UniProt O15027) 0.01
SEH1L isoform 1 (UniProt Q96EE3) 0.005
RDH14 (UniProt Q9HBH5) 0.012
RFC3 (UniProt P40938) -0.04
RAB1B (UniProt Q9H0U4) -0.006
RRAGA (UniProt Q7L523) 0.006
RAB3IL1 (UniProt E9PK89) -0.069
RBM42 (UniProt Q9BTD8) 0.081
RBSN (UniProt Q9H1K0) 0.043
RAC2 (UniProt P15153) 0.047
RSU1 (UniProt Q15404) 0.005
RPL37A (UniProt P61513) -0.009
QRSL1 (UniProt Q9H0R6) 0.066
RBBP8 isoform 2 (UniProt Q99708) -0.006
RASA2 (UniProt Q15283) 0.014
RIOK3 (UniProt O14730) 0.054
RMC1 (UniProt Q96DM3) -0.001
RPS6KB1 (UniProt P23443) -0.027
RCAN1 (UniProt P53805) 0.002
RNF40 (UniProt O75150) -0.023
RNPS1 (UniProt Q15287) 0.005
RAI14 isoform 2 (UniProt Q9P0K7) -0.004
SDHA (UniProt P31040) -0.01
SCCPDH (UniProt Q8NBX0) 0.122
RPS6KA1 (UniProt Q15418) -0.011
RBM22 (UniProt Q9NW64) -0.033
RPS26P11 (UniProt Q5JNZ5) -0.019
RTN4IP1 (UniProt Q8WWV3) -0.042
ROCK1 (UniProt Q13464) -0.003
RPL8 (UniProt P62917) -0.008
RPL36AL (UniProt Q969Q0) -0.004
